# The list is not random: actives were taken first. Their share in the collection is about 0.56%.
# PKM2 activator = PKM2 (human) enzyme activation; P14618; purified PKM2, Kinase-Glo ATP luminescence, activation; response scale: 0% is enzyme alone, no compound; Potency, µM (doses to about 57.5 µM), inactives show top-dose activation, actives largely listed as activators; actives 0.34% (n = 260,000); further: potency means the concentration at half of the fitted maximal effect; on the % scale 0 is the no-effect control and ±100 the full control effect; nearly all actives have a fitted effect of over 55% in size
#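 Purified hPK-M2 (>95%) run at intermediate activity with 0.1 mM ADP and 0.5 mM PEP in 50 mM imidazole pH 7.2, KCl, MgCl2; 1 h room temperature. ATP formed read by Kinase-Glo luminescence; normalized to uninhibited and no-enzyme controls.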
# Luc counter = counter-screen: inhibitors of Kinase-Glo firefly luciferase; Potency, µM (doses to about 38.3 µM), inactives show top-dose activity change, negative = inhibition, usual class: inhibitors; Q27757; Kinase-Glo luciferase, ATP luminescence, 8 min; actives 0.28% (n = 200,000); AID 1379; further: potency means the concentration at half of the fitted maximal effect; on the % scale 0 is the no-effect control and ±100 the full control effect; nearly all actives have a fitted effect of over 60% in size
#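 Kinase-Glo luciferase light output from ATP and luciferin was measured with 10 uM ATP, within the enzyme's linear range. Buffer: 50 mM imidazole pH 7.2, 50 mM KCl, 7 mM MgCl2, 0.01% Tween 20, 0.05% BSA; luminescence read after 8 min at ambient temperature.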
# Tb PFK block = blocks T. brucei phosphofructokinase; T. brucei PFK, ADP-Glo luminescence; Potency, µM (highest dose often 57.5 µM), inactives show top-dose activity, negative = inhibition, hits mostly inhibitors; actives 0.17% (n = 330,000); AID 485367;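 further: potency means the concentration at half of the fitted maximal effect; 0% = uninhibited 1x PFK enzyme wells and -100% = no-enzyme wells; nearly all actives have a fitted effect of over 60% in size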
#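 In TEA buffer at pH 8.0 with 5 mM MgCl2, enzyme (1.25 nM) converted F6P (0.5 mM) and ATP (0.1 mM) for 45 min at room temperature. ADP product was read by luciferase luminescence.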
# CBFb RUNX1 block = CBF-beta/RUNX1 interaction disruption; 230,000 tested, under 10 active; Potency, µM (titrated, usually from 59.8 µM), inactives show at the highest dose activity, negative = inhibition, usual class: inhibitors; AID 1477; AlphaScreen CBFb-His/RUNX1-biotin binding, biochemical; further: % of control where 0% means no effect
#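 Compounds were screened at multiple concentrations against a preformed CBF-beta(His)/RUNX1(biotin) complex (30 nM of each) for 15 min at room temperature, followed by 90 min with nickel and streptavidin beads and AlphaScreen reading.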
# GALK inhibitor = galactokinase (human) inhibition; P51570; Purified GALK, Kinase-Glo residual ATP luminescence; Potency, µM (highest dose often 57.5 µM), without a hit: at the highest dose activity change, negative = inhibition, usual class: inhibitors; actives 0.007% (n = 270,000); further: potency means the concentration at half of the fitted maximal effect; on the % scale 0 is the no-effect control and ±100 the full control effect
# Target sequence (P51570 whole entry, looked up): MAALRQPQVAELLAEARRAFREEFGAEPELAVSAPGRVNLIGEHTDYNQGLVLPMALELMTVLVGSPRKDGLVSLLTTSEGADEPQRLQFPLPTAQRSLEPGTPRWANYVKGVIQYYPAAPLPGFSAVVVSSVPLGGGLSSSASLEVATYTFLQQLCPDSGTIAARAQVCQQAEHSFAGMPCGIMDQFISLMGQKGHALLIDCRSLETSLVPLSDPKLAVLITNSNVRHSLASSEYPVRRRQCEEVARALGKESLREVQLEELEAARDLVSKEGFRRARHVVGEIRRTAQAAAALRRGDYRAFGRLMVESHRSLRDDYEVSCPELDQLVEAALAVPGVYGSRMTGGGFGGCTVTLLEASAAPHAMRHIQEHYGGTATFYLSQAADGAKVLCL
#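 5 nM enzyme, 35 uM ATP, 100 uM galactose, 20 mM HEPES pH8.0, 5 mM MgCl2; 1 h RT; residual ATP by Kinase-Glo Plus luminescence, qHTS format.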
# * hit, by the source's call; ? = inconclusive; · = not tested or not shown; [ ] = remark or other dose. The call rests on the fitted dose curve; in most records, active means well fitted curve in the direction sought with a large enough effect; inconclusive means small, poorly fitted or top-dose-only effect, or another doubt; inactive means no such curve, though single readings can be large; an effect the other way counts as inactive or inconclusive.
SMILES,PKM2 activator,Luc counter,Tb PFK block,CBFb RUNX1 block,GALK inhibitor
Cc1nc(SCc2ccccc2)c2ccsc2n1,16µM*,-2%,6%,23%,-2%
COc1ccc(OC)c(-c2ccc(C(=O)O)o2)c1,·,3%[39.9 µM],·,-12%[89.1 µM],·
O=C(O)c1ccccc1NS(=O)(=O)c1ccc(F)c(Cl)c1,·,-4%,·,·,·
CC12CCC=CC1C(c1ccc3ccccc3c1)N(Cc1ccccc1)C2=O (stereo not given),·,·,·,1%,·
O=C(Cn1nnc(-c2ccccc2Cl)n1)N1CCN(S(=O)(=O)c2ccc(Cl)cc2)CC1,7.9µM*,1%,-4%,3%,0%
CC[C@H](C)[C@H](NC(=O)[C@H](C)NC(=O)[C@H](Cc1cnc[nH]1)NC(=O)[C@@H]1CCCN1C(=O)CNC(=O)[C@H](CC(C)C)NC(=O)[C@H](CC(C)C)NC(=O)[C@H](Cc1ccc(O)cc1)NC(=O)CNC(=O)[C@H](C)NC(=O)[C@H](CO)NC(=O)[C@H](CC(N)=O)NC(=O)[C@H](CC(C)C)NC(=O)[C@@H](NC(=O)[C@H](Cc1c[nH]c2ccccc12)NC(=O)CN)[C@@H](C)O)C(=O)O,·,·,·,21%,·
O=[N+]([O-])c1cccnc1N/N=C/c1ccccc1O,-37%,2µM*,-3%,-3%,9%
Cc1c2cc(O)c(=O)cc-2oc2cc(O)c(O)cc12,?,?,3.4µM*,·,0%
COc1ccc(OC)c(-c2nc(C(N)=O)c3[nH]c(=O)n(-c4ccc(F)cc4)c3n2)c1,-1%,-2%,1%,2%,1%
CCC(Nc1ncnc2ccc(-c3c(C)noc3C)cc12)c1ccccc1 (stereo not given),·,·,·,1%,·
C/C=C1\CC2C=CC1C2 (stereo not given),·,·,·,2%[21.7 µM],·
Cc1cc(S(=O)(=O)Nc2ccc3c(c2)COC3=O)ccc1F,11µM*,6%,1%,-1%,-2%
Cc1cc(NC(=O)CSc2nc3c(c(=O)n(C)c(=O)n3C)n2C(C)C)no1,28µM*,-1%,-10%,5%,-2%
CC(CN(C)C)NC(=O)c1ccc(Cc2nc3ccccc3[nH]2)cc1 (stereo not given),·,-2%,·,·,·
CC(=C/c1ccco1)/C=N/N1CCN(c2ccccc2)CC1,-45%,10µM*,-3%,-15%,8%
N#CC(C#N)=c1ccc2c(c1)NC1(CCCCC1)N=2,-52%,13µM*,?,-27%,12%
COC(=O)c1ccccc1S(=O)(=O)N1CCc2nc(-c3ccc(OC)cc3C)c3c(c2C1)CO[C@@H](c1ccccc1)C3,-3%[11.5 µM],-8%[7.66 µM],·,-3%[13.1 µM],·
C=C(C)CN(CC#N)CC(=C)C,·,-4%[7.66 µM],·,·,·
CCOC(=O)CN1C(=O)N[C@@H](c2cccc(C(F)(F)F)c2)[C@H](C(=O)OC)[C@H]1C,-8%[11.5 µM],-3%[7.66 µM],·,3%[13.1 µM],·
O=[N+]([O-])c1cnc2nc(-c3ccncc3)nn2c1O,-42%,11µM*,-7%,12%,5%
Cc1cccc(S(=O)(=O)c2c(N)n(Cc3ccco3)c3nc4ccccc4nc23)c1,22µM*,0%,-7%,4%,-4%
CCOC(=O)c1c(-c2cccs2)csc1NC(=O)CSc1ncn[nH]1,28µM*,0%,0%,-2%,0%
CCOC(=O)c1sc(NC(=O)CSc2n[nH]c(-c3ccccc3)n2)c(C#N)c1C,-10%,2%,-19%,11%,0%
C=C(C)C1CCC(C)C(OC(C)=O)C1 (stereo not given),·,·,·,6%,·
Cc1nnc(SCc2nc3scc(-c4ccccc4)c3c(=O)[nH]2)s1,28µM*,·,5%,-1%,·
SMILES,PKM2 activator,Luc counter,Tb PFK block,CBFb RUNX1 block,GALK inhibitor
COc1cc(C2C3=C(CCCC3=O)Nc3[nH]n(-c4ccccc4)c(=O)c32)ccc1O (stereo not given),-1%,-3%,0%,0%,8%
COC(=O)c1sccc1N/N=C/c1cccc(OC)c1O,-14%,10µM*,2%,10%,-1%
C[N+](C)(C)C(C1=CCCC1=O)c1ccccc1 (stereo not given),·,-3%[7.66 µM],·,·,·
O=C(Nc1cc2ccccc2oc1=O)c1ccccc1,-36%,11µM*,1%,-5%,12%
COc1ccc2c3c(ccc2c1)N[C@H](C(=O)O)CC3,·,-8%[7.66 µM],·,·,·
Nc1nc(-c2ccco2)c(-c2ccco2)s1,22µM*,-5%,?,-18%,6%
NCCCC[C@H](NC(=O)[C@@H]1CCCN1C(=O)[C@H](CO)NC(=O)[C@H](CC(=O)O)NC(=O)CNC(=O)[C@H](CCCN=C(N)N)NC(=O)CN)C(=O)O,·,·,·,6%,·
COc1ccccc1C(c1nnnn1C(C)(C)C)N1CCN(C(=O)c2ccco2)CC1 (stereo not given),2%,6%,0%,3%,3%
CCOC(=O)C1CCN(c2nc3ccccc3nc2C(C#N)C(=O)NCCc2ccccc2)CC1 (stereo not given),18%,-1%,9.5µM*,17%,-1%
O=C(C(=O)N1CCCc2ccccc21)c1c[nH]c2ccccc12,35µM*,1%,-1%,1%,0%
Cc1cc(C2=NNC(=NC3CC3)SC2)c(C)n1-c1ccccc1F,2%,11µM*,-3%,4%,4%
CC(C)(C)n1ncc2c(=O)n(Cc3cccc(Cn4cnc5c(cnn5C(C)(C)C)c4=O)c3F)cnc21,·,·,0%,·,·
CCN(CC)CCCNC(=O)c1ccc(-n2c(=O)c(=O)[nH]c3ccccc32)cc1,·,-1%,·,·,·
O=[N+]([O-])c1c(NCCCO)cc(Sc2nc3ccccc3s2)c2nonc12,-24%,-4%,?,-1%,8%
CCSC[C@H](NC(=O)[C@H](C)N)C(=O)N[C@@H](CC(=O)O)C(=O)N[C@H](C(=O)N[C@@H](C)C(=O)N[C@H](C(=O)N[C@@H](CSCC)C(=O)N[C@H](C(=O)N[C@H](C(=O)N[C@@H](Cc1cnc[nH]1)C(=O)N[C@@H](CCCNC(=N)N)C(=O)N[C@@H](CC(C)C)C(=O)N[C@@H](C)C(=O)NCC(=O)N[C@@H](CC(C)C)C(=O)N[C@@H](CC(C)C)C(=O)N[C@@H](CO)C(=O)N[C@@H](CCCNC(=N)N)C(=O)N[C@@H](CO)C(=O)NCC(=O)NCC(=O)N[C@H](C(=O)N[C@H](C(=O)N[C@@H](CCCCN)C(=O)N[C@@H](CC(N)=O)C(=O)N[C@@H](CC(N)=O)C(=O)N[C@@H](Cc1ccccc1)C(=O)N[C@H](C(=O)N1CCC[C@H]1C(=O)N[C@H](C(=O)N[C@@H](CC(N)=O)C(=O)N[C@H](C(=O)NCC(=O)N[C@@H](CO)C(=O)N[C@@H](CCCCN)C(=O)N[C@@H](C)C(=O)N[C@@H](Cc1ccccc1)C(N)=O)C(C)C)[C@@H](C)O)C(C)C)C(C)C)C(C)C)[C@@H](C)O)C(C)C)[C@@H](C)O)[C@@H](C)O,·,·,·,7%,·
CCN1CCN(c2ncnc3c2nnn3Cc2ccccc2)CC1,3%,-3%,2%,-4%,0%
COC(=O)C1=C(C)N(Cc2ccccc2)C(=NCc2ccco2)N[C@H]1c1ccc(Br)cc1,-1%,·,·,·,·
N#CC(C#N)=Cc1ccc(-c2ccc(S(=O)(=O)N=C(N)N)cc2)o1,18µM*,-2%,1%,4%,-4%
O=C(CSc1ccc(F)cc1)N1CCN(S(=O)(=O)c2ccccc2)CC1,3.2µM*,2%,1%,-9%,8%
COc1ccc(/C=N/Nc2nncc3ccccc23)cc1,-42%,11µM*,-5%,5%,12%
